Here are results for eight compounds from PubChem BioAssay (NCI).

The panel holds about 83,000 compounds, 20% with a hit somewhere; the sample as a whole holds those more often.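 Interpretation: 100, growth as untreated; towards 0, rising growth inhibition; 0, no net growth; 0 to -100, cell death. Compounds scoring below 10 were considered active.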 A number with no mark means an inactive call. Activity calls are given as the source filed them.

Among the test systems are SR leukemia; RPMI-8226 leukemia; OVCAR-8 ovarian; OVCAR-5 ovarian; OVCAR-4 ovarian; SK-OV-3 ovarian; IGROV1 ovarian; OVCAR-3 ovarian; HS 578T breast; NCI/ADR-RES ovarian; T-47D breast; BT-549 breast; MDA-MB-435 melanoma; SW-620 colon; MCF7 breast; HCT-116 colon; HCC-2998 colon; KM12 colon.
Holding throughout (assay): NCI-60 one-dose screen, 48 h (100 = growth as untreated, 0 = no growth, -100 = all killed)
What all share (conditions): 10 µM unless noted

`N/C(=N\OC(=O)c1ccccc1)C(C(=O)NOC(=O)c1ccccc1)C1CCCCC1` (centres undefined): the growth in the test with SR leukemia was 4.57% (active); in the test on RPMI-8226 leukemia it was 41.5%; in the test with OVCAR-8 ovarian it was 65.8%; in the test with OVCAR-5 ovarian, 92.2%; in the test on OVCAR-4 ovarian it was 72.8%; in the test with SK-OV-3 ovarian, 108%. In addition, the growth in the test with IGROV1 ovarian was -56.2% (active); in the test on OVCAR-3 ovarian it was 66.9%; in the test with HS 578T breast, 26.7%; with NCI/ADR-RES ovarian, 45.2%; with T-47D breast, 72.1%; in the test with BT-549 breast, 74.4%. Moreover, the growth with MDA-MB-435 melanoma is 38.9%; with SW-620 colon, 82.1%; in the test on MCF7 breast, 65.6%; in the test on HCT-116 colon, 36.7%; with HCC-2998 colon, 98%; in the test with KM12 colon, 19.9%.
With `CCN(CC)CC(=O)Nc1c(C)ccc(N)c1C`, the growth in the test on SR leukemia was 151%; with RPMI-8226 leukemia, 111%; in the test with OVCAR-8 ovarian it was 105%; in the test with OVCAR-5 ovarian it was 99.2%; in the test on OVCAR-4 ovarian it was 99.1%; with SK-OV-3 ovarian it was 96.7%. For the same compound, the growth was 95.4% with IGROV1 ovarian; 109% with OVCAR-3 ovarian; 105% in the test with HS 578T breast; 99.2% in the test with NCI/ADR-RES ovarian; 96.6% with T-47D breast; 97.2% in the test with BT-549 breast. The growth in the test on MDA-MB-435 melanoma was 99.8%; in the test with SW-620 colon it was 104%; in the test on MCF7 breast, 92.4%; in the test with HCT-116 colon it was 84%; with HCC-2998 colon it was 96.8%; with KM12 colon, 114%.
Consider `S=C(Cc1ccccc1)N1CCN(c2ccccc2Cl)CC1`, for which the growth with SR leukemia is 70.3%; in the test with RPMI-8226 leukemia, 95.1%; in the test on OVCAR-8 ovarian it was 99.1%; with OVCAR-5 ovarian, 97.6%; with OVCAR-4 ovarian, 105%; in the test with SK-OV-3 ovarian, 101%. For the same compound, the growth is 110% in the test on IGROV1 ovarian; 106% in the test with OVCAR-3 ovarian; 97.3% with HS 578T breast; 96.7% with NCI/ADR-RES ovarian; 94.4% in the test with T-47D breast; 96.6% in the test on BT-549 breast. Further, the growth in the test with MDA-MB-435 melanoma was 104%; in the test with SW-620 colon, 103%; with MCF7 breast, 110%; with HCT-116 colon, 88.2%; in the test on HCC-2998 colon it was 101%; in the test on KM12 colon, 94.5%.
Regarding `COc1ccccc1/C=C/C(=O)CCC(=O)O`, the growth in the test on SR leukemia is 89.1%; in the test on RPMI-8226 leukemia, 98.8%; in the test with OVCAR-8 ovarian, 105%; in the test on OVCAR-5 ovarian, 104%; in the test with OVCAR-4 ovarian, 104%; in the test on SK-OV-3 ovarian it was 98.5%. Further, the growth was 110% with IGROV1 ovarian; 107% with OVCAR-3 ovarian; 96% with HS 578T breast; 107% in the test on NCI/ADR-RES ovarian; 93.1% in the test on T-47D breast; 113% with BT-549 breast. Also, the growth with MDA-MB-435 melanoma is 108%; in the test with SW-620 colon it was 107%; in the test with MCF7 breast, 102%; with HCT-116 colon, 101%; in the test on HCC-2998 colon, 114%; in the test with KM12 colon, 114%.
Consider `COc1ccc(/C=N/NC(N)=S)c(OC)n1`, for which the growth in the test with SR leukemia is 88.3%; in the test with RPMI-8226 leukemia, 94.8%; in the test with OVCAR-8 ovarian it was 97.7%; in the test with OVCAR-5 ovarian, 109%; with OVCAR-4 ovarian it was 93.9%; in the test with SK-OV-3 ovarian it was 114%. For the same compound, the growth with IGROV1 ovarian was 100%; in the test on OVCAR-3 ovarian, 111%; in the test on HS 578T breast, 103%; in the test on NCI/ADR-RES ovarian, 109%; in the test on T-47D breast it was 80%; with BT-549 breast, 102%. Also, the growth in the test on MDA-MB-435 melanoma was 101%; in the test with SW-620 colon, 108%; in the test with MCF7 breast, 93.6%; in the test on HCT-116 colon, 99.2%; with HCC-2998 colon it was 115%; with KM12 colon it was 102%.
Consider `C=C(c1ccc(C(=O)NCCCn2ccnc2)cc1)c1cc2c(cc1C)C(C)(C)CCC2(C)C`, for which the growth with SR leukemia was -27.2% (active); in the test with RPMI-8226 leukemia it was 22.7%; in the test with OVCAR-8 ovarian it was 40%; in the test on OVCAR-5 ovarian, 33.3%; with OVCAR-4 ovarian, 37%; in the test with SK-OV-3 ovarian, 4.17% (active). Besides, the growth was 7.28% (active) in the test with IGROV1 ovarian; 25.7% in the test on OVCAR-3 ovarian; 59.7% in the test with HS 578T breast; 5.05% (active) with NCI/ADR-RES ovarian; -16.9% (active) in the test on T-47D breast; 39.7% in the test on BT-549 breast. Also, the growth in the test with MDA-MB-435 melanoma is -27% (active); in the test with SW-620 colon it was 16.5%; with MCF7 breast, 35.5%; in the test with HCT-116 colon it was -59% (active); with HCC-2998 colon, 26.8%; with KM12 colon, 24.5%.
As to `CN1C2CCC1/C(=C\c1ccc(F)cc1)C(=O)/C2=C/c1ccc(F)cc1`, the growth in the test on SR leukemia is 21.6%; with RPMI-8226 leukemia, 11%; with OVCAR-8 ovarian, -19.8% (active); with OVCAR-5 ovarian it was 72.3%; with OVCAR-4 ovarian it was 39.1%; in the test on SK-OV-3 ovarian, 79.8%. The growth is 61.9% with IGROV1 ovarian; 21% in the test on OVCAR-3 ovarian; 75% in the test with HS 578T breast; 20.2% in the test on NCI/ADR-RES ovarian; 41.2% in the test with T-47D breast; 39.6% in the test on BT-549 breast. The growth is 31.3% in the test on MDA-MB-435 melanoma; 38.2% in the test with SW-620 colon; 24.5% in the test with MCF7 breast; 9.46% (active) in the test with HCT-116 colon; 82.6% in the test with HCC-2998 colon; 31.3% in the test with KM12 colon.
On to `CC(C)[C@@]12C[C@@H](OC(=O)[C@H]3CO3)[C@@](C)(O1)[C@@H]1CC[C@@H](C)[C@H]1[C@@H]2OC(=O)/C=C/c1ccccc1`, for which the growth in the test with SR leukemia was 69.4%; in the test with RPMI-8226 leukemia, 72.7%; in the test on OVCAR-8 ovarian, 11.1%; in the test on OVCAR-5 ovarian it was 100%; in the test with OVCAR-4 ovarian, 92%; with SK-OV-3 ovarian, 76.5%. Also, the growth was 85.7% in the test on IGROV1 ovarian; 87% in the test on OVCAR-3 ovarian; -23.9% (active) with HS 578T breast; 31.1% in the test with NCI/ADR-RES ovarian; 49.4% with T-47D breast; 21.4% with BT-549 breast. Further, the growth was 98.2% in the test with MDA-MB-435 melanoma; 94.8% in the test with SW-620 colon; 62.4% with MCF7 breast; 65.8% with HCT-116 colon; 105% in the test with HCC-2998 colon; 103% in the test on KM12 colon.
